Source: PubChem BioAssay (National Center for Advancing Translational Sciences (NCATS))
Hits are enriched below; roughly 10% of the tested compounds scored in any of these assays.
ELG1 DNA repair = inhibitors of ELG1-dependent DNA repair in HEK293T cells; HEK293T ELG1-luciferase reporter, luminescence, 16 h; DNA damage induced by 5-fluorouridine; Potency, µM (top dose mostly 46.1 µM), for the others: at the top dose activity change, negative = inhibition, hits mostly inhibitors; 330,000 compounds, 2.3% hits; AID 504467; further: on the % scale 0 is the no-effect control and ±100 the full control effect; nearly all actives have a fitted effect of over 55% in size
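Step one: seed 2,000 cells per well. Step two: pin-transfer compound or DMSO alongside 5-fluorouridine. Step three: incubate 16 hr, 37 °C, 5% CO2. Step four: add ONE-Glo, wait 30 min, read luminescence.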
SW480 rereplic = induces DNA re-replication in SW480 colon adenocarcinoma cells; SW480 DNA re-replication, Hoechst DNA content imaging, 48 h; Potency, µM (top dose mostly 46.1 µM), for inactives: at the top dose re-replication activation, most hits filed as activators; 340,000 compounds, 1.8% hits; AID 624297; further: % of control where 0% means no effect; nearly all actives have a fitted effect of over 55% in size
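Quantitative HTS format with DMSO vehicle controls; 48 hr drug incubation at 37 C, then 40 min Hoechst staining and scanning imager measurement at 405 nm excitation.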
Gal4-VP16 FLuc = inhibits Gal4-VP16 luciferase reporter, ROR gamma counter-screen; Drosophila S2 Gal4-VP16 UAS-luciferase, luminescence, 20 h; Potency, µM (highest dose often 53.6 µM), inactives show at the top dose activity, negative = inhibition, hits mostly inhibitors; 310,000 compounds, 3.5% hits; AID 2546;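 further: Gal4-VP16 expression switched on by copper sulfate through the metallothionein promoter; on the % scale 0 is the no-effect control and ±100 the full control effect; nearly all actives have a fitted effect of over 50% in size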
MCF10A rereplic = DNA re-replication induction in MCF 10a cells. 350,000 compounds, 2.9% hits. Potency, µM (doses to about 46.1 µM), without a hit: at the top dose activity, positive = re-replication, hits mostly activators. AID 624296. MCF 10A DNA re-replication, Hoechst nuclear intensity, 48 h; further: % of control where 0% means no effect; nearly all actives have a fitted effect of over 50% in size
RORgamma inh = blocks mouse ROR gamma transcriptional activity. Drosophila S2 Gal4-RORgamma UAS-luciferase reporter, 20 h. Potency, µM (highest dose often 53.6 µM), for the others: at the highest dose activity change, negative = inhibition, actives largely listed as inhibitors. 310,000 compounds, 5.4% hits. AID 2551. P51450; further: on the % scale 0 is the no-effect control and ±100 the full control effect; nearly all actives have a fitted effect of over 60% in size
Target sequence (P51450 whole entry, looked up, the tested form may be a part): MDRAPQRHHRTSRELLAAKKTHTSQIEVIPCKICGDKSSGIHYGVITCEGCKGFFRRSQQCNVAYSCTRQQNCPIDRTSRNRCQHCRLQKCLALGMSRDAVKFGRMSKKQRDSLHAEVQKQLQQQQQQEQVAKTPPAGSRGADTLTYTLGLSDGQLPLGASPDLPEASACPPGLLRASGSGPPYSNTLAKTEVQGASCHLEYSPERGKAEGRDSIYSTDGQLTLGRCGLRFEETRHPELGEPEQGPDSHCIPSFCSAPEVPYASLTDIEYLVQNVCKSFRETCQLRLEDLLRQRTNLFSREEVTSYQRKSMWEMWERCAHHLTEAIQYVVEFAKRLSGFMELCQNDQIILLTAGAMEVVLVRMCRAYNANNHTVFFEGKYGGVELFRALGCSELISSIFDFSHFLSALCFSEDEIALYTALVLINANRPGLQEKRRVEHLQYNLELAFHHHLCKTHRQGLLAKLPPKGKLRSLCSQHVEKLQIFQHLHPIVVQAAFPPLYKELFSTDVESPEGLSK
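Luminescence from a UAS-regulated Photinus luciferase reporter in stably transfected Drosophila Schneider cells is measured; decreased signal marks ROR gamma inhibition. Fusion expression is induced by 700 uM copper sulfate for 20 hr.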
Active calls of the source: *; u = inconclusive; x = no result shown; [ ] = dose if it differs, or a comment. The call rests on the fitted dose curve; in most records, active means well fitted curve in the direction sought with a large enough effect; inconclusive means small, poorly fitted or top-dose-only effect, or another doubt; inactive means no such curve, though single readings can be large; an effect the other way counts as inactive or inconclusive. Potency means the concentration at half of the fitted maximal effect.

SMILES	ELG1 DNA repair	SW480 rereplic	Gal4-VP16 FLuc	MCF10A rereplic	RORgamma inh
COc1ccc(C(=O)Nc2ncc3c(n2)CC(C)CC3=O)cc1 (stereo unspecified)	u	-13%	3%[10 µM]	-5%	1%
O=C(Nc1cccc(-c2csc(Nc3cccc(C(F)(F)F)c3)n2)c1)c1cc([N+](=O)[O-])cc(C(F)(F)F)c1	2.6µM*	u	-5%	u	-1%
Cc1nc(COC(=O)c2cc(O)c3ccccc3c2O)cs1	0%	7.3µM*	-13%	u	u
Fc1ccc(CNC(=S)Nc2ccccc2F)cc1	-6%	0%	u	-3%	u
Cc1nnc(SCc2cccc3ccccc23)s1	u	u	4%	-20%	14%
Cn1ncc(Br)c1C(=O)N1CCCCCC1	1%	-1%	-4%	4%	1%
COc1ccccc1CN(Cc1cc2cc3c(cc2[nH]c1=O)OCCO3)Cc1nnnn1Cc1ccco1	21µM*	4%	6%	7%	u
c1ccc(-c2cn(-c3ccccc3)c3ncnc(NCCCN4CCOCC4)c23)cc1	-15%	0%	-2%	u	-17%
Oc1c(I)cc(I)c2cccnc12	-2%	u	4.5µM*	u	2.5µM*
CCn1cnc2cc(NCc3ccncc3)ccc21	3%	-6%	5%	15µM*	23%
CC1CCCCC12NC(=O)N(CC(=O)N1CCN(S(=O)(=O)Cc3ccccc3)CC1)C2=O (stereo unspecified)	0%	-8%	x	2%	x
COc1ccc(N2CCC(CNC(=O)Nc3ccc(OC)cc3OC)C2)cc1 (stereo unspecified)	-22%	7%	-1%	-2%	0%
CCc1nc(-c2ccc(OC)c(OC)c2)cc2cc(OC)c(OC)cc12	26µM*	-3%	4%	7%	-11%
Cc1ccsc1C(=O)NCc1ccc(F)cc1	-14%	-22%	-11%	1%	9%
CN(CCO)S(=O)(=O)c1ccc2c(c1)C(=NN)c1cc(S(=O)(=O)N(C)CCO)ccc1-2	-5%	16%	17%	u	-13%
COc1cccc(/C=N/NC(=O)CSCC(=O)Nc2ccccc2)c1O	0%	u	1.6µM*	11%	0.5µM*
Nc1n[nH]c2cc(=O)n(-c3cccc(C(F)(F)F)c3)nc12	u	7.3µM*	-3%	-2%	23%
Cc1ccc(N2CC(C(=O)N3CCN(Cc4ccc5c(c4)OCO5)CC3)CC2=O)cc1 (stereo unspecified)	-9%	-1%	6%	7%	24%
N=C(N)n1cccn1	x	-3%	-8%	12%	-5%
CC1CN(CC(O)c2ccc(Br)cc2)CCO1 (stereo unspecified)	x	-10%	x	-3%	x
COc1ccc(O)c(/C=N\NC(=O)CCn2nnc3ccccc32)c1	u	u	2.8µM*	u	8.9µM*
c1ccc(Nc2nc(NCc3ccco3)c3ccccc3n2)cc1	9.2µM*	u	u	u	-39%
CC(C)=CCc1cc([C@@H]2COc3c(ccc4c3C=CC(C)(C)O4)C2)c(O)cc1O	x	5%	x	5.2µM*	x
Cc1nn(CCC(=O)NNC(=S)Nc2cccc(Cl)c2)c(C)c1[N+](=O)[O-]	23%	0%	4%	1%	-3%
COc1ccccc1CNS(=O)(=O)c1cc2c3c(c1)CCN3C(=O)CC2	1%	-9%	x	5%	x
SMILES	ELG1 DNA repair	SW480 rereplic	Gal4-VP16 FLuc	MCF10A rereplic	RORgamma inh
COc1ccc(-n2ncc3c2CC(C)(C)CC3NC(=O)CCn2nc(C)cc2C)cc1 (stereo unspecified)	-7%	-12%	-6%	-3%	-11%
O=S(=O)(c1ccc(Cl)c(NC(=S)N/N=C/c2c(F)cccc2F)c1)N1CCOCC1	u	u	1.8µM*	u	2µM*
O=C(NCc1ccc(F)cc1)C(=O)NCC(c1ccco1)N1CCOCC1 (stereo unspecified)	1%	4%	0%	0%	29%
O=C1CC(c2ccccc2)CC(=O)N1c1ccc(C(F)(F)F)cc1	18%	-5%	x	u	x
C/C(=N\NC(=O)C1CCCN(S(=O)(=O)c2ccccc2)C1)c1ccncc1 (stereo unspecified)	1%	-1%[9.22 µM]	-6%[0.365 µM]	-1%	3%
Cc1ccc(C)c(-n2ccnc2SCC(=O)c2c(N)n(C3CC3)c(=O)[nH]c2=O)c1	u	18µM*	x	10%	x
Cc1cnc(NC(=O)c2ccc3c(c2)OCCO3)s1	u	4.1µM*	x	2.9µM*	x
Cc1ccc(N2C(=O)C3C4C=CC(CC4)C3C2=O)c([N+](=O)[O-])c1 (stereo unspecified)	2%	u	-13%	-2%	2%
Cc1cc(/C=N/Nc2nc(N3CCOCC3)nc(N3CCOCC3)n2)c(C)n1-c1ccccc1	7.3µM*	0%	-21%	14%	-12%
O=C(c1cc(-c2cccc3ccccc23)nc2ccccc12)N1CCN(CCO)CC1	4.6µM*	-10%	x	u	x
O=C1C(Cl)=C(N2CCN(c3ccccc3[N+](=O)[O-])CC2)C(=O)c2ccccc21	u	16µM*	u	u	-93%
CC1CC(C)(C)CC2(C1)NC(=S)N(c1ccccc1)N2 (stereo unspecified)	7%	-2%	u	6%	7.1µM*
Cc1ccc(-c2cc(C(=O)NCC(c3ccccc3)N(C)C)c3ccccc3n2)o1 (stereo unspecified)	-26%	26µM*	x	u	x
COCCNC(=S)N/N=C1\CC(C)CC(C)(C)C1 (stereo unspecified)	7%	-1%	3.5µM*	u	1µM*
S=C(N/N=C/c1ccc2ncccc2c1)Nc1cccnc1	-6%	-4%	u	16%	4.5µM*
COc1cc(NC(=O)c2cccs2)c(C(=O)OCC(=O)NC(=O)NCc2ccccc2)cc1OC	-21%	23%	-1%	15µM*	22%
CN(C)S(=O)(=O)c1ccc(NC(=S)NC(=O)c2ccc(Br)o2)cc1	7%	x	u	x	11µM*
C=CC[C@H](CC(=O)N(CCO)Cc1ccccc1)C(=O)N[C@H](COC(=O)[C@@H](CC=C)CC(=O)OC(C)(C)C)Cc1c[nH]c2ccccc12	u	12%	x	u	x
CC1CCN(C(=O)c2[nH]cnc2C(=O)Nc2ccon2)CC1	21%	-6%	x	0%	x
Clc1ccccc1/C=N/c1cc(-c2ccccc2)nn1-c1ccccc1	u	4%	4%	-1%	4%
CC(C)c1ccc(-n2cccc2/C=C2/C(=N)N3C=CSC3=NC2=O)cc1	16µM*	u	16µM*	23µM*	7.1µM*
Cc1cc(C)nc(NC(=O)c2c(F)c(F)c(F)c(C(=O)Nc3cc(C)cc(C)n3)c2F)c1	x	u	x	8.2µM*	x
Cc1n[nH]c(C)c1CCNC(=O)C1CCC(=O)N(CCc2cccc(F)c2)C1 (stereo unspecified)	0%	1%	3%	5%	-21%
CN(C)C(=O)c1c(C(F)(F)F)nn(C)c1Cl	-9%	-21%	-1%	-2%	11%
